Measured values as given in PubChem BioAssay (NCATS).
Results filed as inconclusive are left out. A call without a number means that no potency is given here. Activity calls are given as the source filed them. The call rests on the fitted dose curve; in most records, active means well fitted cell-killing curve with a large enough effect; inconclusive means small, poorly fitted or top-dose-only effect; inactive means flat fitted curve, though single readings scatter.

experiment: Cell Viability - LYMP1-003 - Assay at 40 hr (AID 964); conditions: LYMP1-003 lymphoblastoid viability; series mostly up to 92.2 µM; further: nearly all actives have a fitted effect of over 60% in size
Description: NIH Chemical Genomics Center [NCGC]
NIH Molecular Libraries Screening Centers Network [MLSCN]
National Institutes of Environmental Health Sciences [NIEHS]
National Toxicology Program [NTP]
We have developed a 1536-well cell-based assay for quantitative high throughput screening (qHTS) against a number of cell lines to determine in vitro cytotoxicity of small molecules. This particular assay uses a human lymphoblastoid cell line (LYMP1-003) purchased from Coriell Institute for Medical Research.
NCGC Assay Protocol Summary:
The CellTiter-Glo luminescent cell viability assay (Promega) is a homogeneous method to measure the number of viable cells in culture. The end point readout of this assay is based on quantitation of intracellular ATP, an indicator of metabolic activity, using the luciferase reaction. Luciferase catalyzes the oxidation of beetle Luciferin to oxyluciferin and light in the presence of ATP. The luminescent signal is proportional to amount of ATP present.
Using the CellTiter-Glo luminescent cell viability assay, the amount of cellular ATP was measured in the lymphoblastoid cell line with complete culture medium following compound treatment for 40 hours. The assay was performed in opaque white Kalypsys 1536-well plates. In the screen, tetraoctylammonium bromide was used as positive control. Library compounds were measured for their ability to cause acute toxicity in the cell line, as reflected by a decrease in intracellular ATP levels, in a concentration-dependent manner. […] AC50 values were determined from concentration-response data modeled with the standard Hill equation.
qHTS protocol for CellTiter Glo lymphoblastoid cellular assay
[Step] [Parameter] [Value] [Description]
1. Reagent; 5 uL; 2500 lymphoblastoid cells/well
2. Time; 5 hr; 37 C incubation
4. Controls; 23 nL; Tetraoctylammonium bromide 6.4pM to 92 uM
5. Time; 40 hr; 37 C incubation
6. Reagent; 5 uL; CellTiter Glo reagent
7. Time; 30 min; Room Temperature
8. Detection; Luminescence; Viewlux plate reader
Keywords: cell viability, cytotoxicity, lymphoblastoid cell line, luminescence, NTPHTS, NTPHTS_NCGC, NIEHS, DSSTox, MLSMR, MLSCN, NIH Roadmap, qHTS, NCGC

Question: With Cc1ccc2c(C)cccc2c1 as the compound, how does the Potency read?
Answer: The Potency was “inactive”.

Question: Which Potency does the source give for Cl/C=C/Cl here?
Answer: Its Potency is “inactive”.

Question: With FC(Cl)(Cl)Cl as the compound, how does the Potency read?
Answer: The Potency was “inactive”.

Question: Which Potency does the source give for N#CCCC#N here?
Answer: Its Potency is “inactive”.

Question: For ClC(Cl)(Cl)C(Cl)(Cl)Cl, which Potency is on record?
Answer: Its Potency is “inactive”.

Question: For O=C(O)CCl, which Potency is on record?
Answer: The Potency was “inactive”.

Question: With CCCCCC[N+](=O)[O-] as the compound, how does the Potency read?
Answer: Its Potency is “inactive”.

Question: For O=[N+]([O-])c1cc(Cl)c(Cl)cc1Cl, which Potency is on record?
Answer: The Potency was “inactive”.

Question: With O=Cc1ccc(Cl)cc1Cl as the compound, how does the Potency read?
Answer: The Potency was “inactive”.

Question: For N#CCBr, which Potency is on record?
Answer: The Potency was “inactive”.

Question: For CCNCC, which Potency is on record?
Answer: Its Potency is “inactive”.

Question: Which Potency does the source give for ClC(Cl)c1ccccc1 here?
Answer: The Potency was “inactive”.

Question: Which Potency does the source give for O=NN1CCCCC1 here?
Answer: Its Potency is “inactive”.

Question: Which Potency does the source give for OC[P+](CO)(CO)CO here?
Answer: Its Potency is “inactive”.

Question: With CC(C)Br as the compound, how does the Potency read?
Answer: Its Potency is “inactive”.

Question: For CC(C)(C)C(O)(CCc1ccc(Cl)cc1)Cn1cncn1 (stereo not given), which Potency is on record?
Answer: The Potency was “inactive”.

Question: With ClCC(Cl)Cl as the compound, how does the Potency read?
Answer: The Potency was “inactive”.

Question: For COc1cc(-c2ccc(N)c(OC)c2)ccc1N, which Potency is on record?
Answer: Its Potency is “inactive”.

Question: For O=[N+]([O-])c1cccc(CCl)c1, which Potency is on record?
Answer: Its Potency is “inactive”.

Question: With ClCCOCCCl as the compound, how does the Potency read?
Answer: Its Potency is “inactive”.

Question: For ClCCBr, which Potency is on record?
Answer: The Potency was “inactive”.

Question: Which Potency does the source give for CCCCOC(=O)c1ccccc1N here?
Answer: The Potency was “inactive”.

Question: With Cc1ccc(N)c(C)c1 as the compound, how does the Potency read?
Answer: The Potency was “inactive”.

Question: With Cc1coc2c1CCC(C)C2 (stereo not given) as the compound, how does the Potency read?
Answer: The Potency was “inactive”.

Question: For CCOC(=O)C1OC1(C)c1ccccc1 (stereo not given), which Potency is on record?
Answer: Its Potency is “inactive”.

Question: Which Potency does the source give for Nc1ccc([N+](=O)[O-])cc1[N+](=O)[O-] here?
Answer: Its Potency is “inactive”.

Question: Which Potency does the source give for Clc1ccc(C(Cl)(Cl)Cl)cc1Cl here?
Answer: Its Potency is “inactive”.

Question: For CC(C)OS(C)(=O)=O, which Potency is on record?
Answer: The Potency was “inactive”.

Question: With CC(C)(COCC1CO1)COCC1CO1 (stereo not given) as the compound, how does the Potency read?
Answer: Its Potency is “inactive”.

Question: For Cc1ccc(OP(=O)(Oc2ccc(C)cc2)Oc2ccc(C)cc2)cc1, which Potency is on record?
Answer: Its Potency is “inactive”.

Question: Which Potency does the source give for Cl/C=C\Cl here?
Answer: Its Potency is “inactive”.

Question: Which Potency does the source give for OCCBr here?
Answer: The Potency was “inactive”.

Question: Which Potency does the source give for O=Cc1ccc2c(c1)OCO2 here?
Answer: Its Potency is “inactive”.

Question: With S=c1[nH]c2ccccc2[nH]1 as the compound, how does the Potency read?
Answer: Its Potency is “inactive”.

Question: With O=[N+]([O-])c1ccc2c3c(cccc13)CC2 as the compound, how does the Potency read?
Answer: The Potency was “inactive”.

Question: For c1ccoc1, which Potency is on record?
Answer: The Potency was “inactive”.

Question: Which Potency does the source give for C=CC(=O)OC here?
Answer: The Potency was “inactive”.

Question: For OCCCCO, which Potency is on record?
Answer: Its Potency is “inactive”.

Question: Which Potency does the source give for O=[N+]([O-])CCO here?
Answer: Its Potency is “inactive”.

Question: With Cc1cnc[nH]1 as the compound, how does the Potency read?
Answer: Its Potency is “inactive”.
